Common to all, as to assay: PBM binding z-score (relative to random genomic background probes); higher = stronger binding; sequences stand for … in GC…GCGATTGACAGCGTAGAATGAAGG
Test [1] concerns FXR:RXRa (NR concentration 270 nM, RXRa partner concentration 90 nM). In outline:
(§1)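 The probes on custom Agilent 4×180K protein-binding microarrays were double-stranded, with 34-nt variable regions bearing direct-repeat seeds, single-nucleotide variants, half-site ablations and random human genomic background sequences. Incubation lasted 1 h with ligand-free nuclear receptor dimers in PBS pH 7.4, 2% milk, 0.02% Triton X-100, 1 mM DTT, 0.2 mg/mL BSA and 0.4 mg/ml salmon testes DNA. Antibodies against each partner (one per run) detected bound dimers, and fluorescence scans were regression-normalized. Binding z-scores take the random background probes as reference.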

Test [2] deals with LXRa:RXRa (NR concentration 270 nM, RXRa partner concentration 90 nM). In outline: as §1
Test [3] has as its system LXRa homodimer (NR concentration 270 nM). In outline: as §1
Test [4] deals with LXRb:RXRa (NR concentration 270 nM, RXRa partner concentration 90 nM). In short, it runs like this:
as §1

Test [5] deals with LXRb homodimer (NR concentration 270 nM). In short, it runs like this: as §1
The test system of test [6] is PPARa:RXRa (NR concentration 270 nM, RXRa partner concentration 90 nM). In short, it runs like this: as §1
The subject of test [7] is PPARg:RXRa (NR concentration 180 nM, RXRa partner concentration 90 nM). In short, it runs like this:
as §1

For test [8], the system named is PPARg:RXRa 270nM:90nM, anti-RXR (NR concentration 270 nM, RXRa partner concentration 90 nM). In outline: as §1
The subject of test [9] is PPARg:RXRa 30nM:10nM, anti-RXR (NR concentration 30 nM, RXRa partner concentration 10 nM). In outline:
as §1

For test [10], the system named is PPARg:RXRa 90nM:30nM, anti-RXR (NR concentration 90 nM, RXRa partner concentration 30 nM). In outline: as §1

For the sequence CCTACTGGGCCAAAAAGGTCATTGGTGCCGATAA, the PBM binding z-score in test [1] came to 3.94; in [2] it was 4.46; in test [3] it was 3.31; in [4], 4.08; in test [5], 0.197; in test [6] it was 4.67. The PBM binding z-score in test [7] was 3.1; in [8] it was 4.12; in test [9], 1.19; in test [10] it was 3.34.

Regarding CCTACTGGGCTATTCAGAGGTCATTGATCATATG, the PBM binding z-score was 2.44 in test [1]; 4.58 in test [2]; 7.28 in [3]; 3.7 in test [4]; 0.414 in test [5]; 3.44 in test [6]. For the same sequence, the PBM binding z-score in test [7] was determined as 1.17; in [8], 2.73; in test [9], 0.812; in test [10], 1.97.

Turning to CCTTACGGGTCACTAGGTTATAGCACGACGAGCG, the PBM binding z-score in [1] was 4.41; in [2], 3.03; in [3], 0.136; in test [4], 2.64; in [5], -0.31; in [6] it was 5.02. In addition, the PBM binding z-score in test [7] was found to be 6.65; in [8] it was 5.97; in test [9], 3.03; in [10] it was 4.94.

For CCTATTAGTTGACCATAAGGACAACCGAAGCTCG, the PBM binding z-score in [1] stood at 1.29; in test [2], 0.43; in test [3], 0.89; in test [4], 0.473; in test [5], 1.33; in [6], 0.262. The PBM binding z-score in [7] was found to be 0.871; in test [8], 0.107; in test [9], 0.251; in [10], 0.449.

Regarding TCTTCTAGATCAACAGGAGGTTAAGAAAGATCGA, the PBM binding z-score in test [1] stood at 0.645; in test [2] it was 1.25; in [3], 0.194; in test [4] it was 0.772; in test [5], 0.728; in test [6], 1.24. Moreover, the PBM binding z-score in [7] was found to be 0.0258; in test [8], 1.94; in [9], 3.46; in [10], 2.67.

With TAGCCTAGGTCAGATCAGGCCAGTATACGCTATA, the PBM binding z-score in [1] is 2.57; in test [2] it was 1.55; in test [3], -0.196; in test [4] it was 0.898; in test [5] it was -0.239; in test [6], 1.69. For the same sequence, the PBM binding z-score stood at 0.794 in test [7], 0.923 in test [8], 0.0567 in test [9] and 0.604 in [10].

For the sequence TCATATAGGTAAAAGGTGAACGTCGGTGTGGTAA, the PBM binding z-score in test [1] is 2.13; in test [2] it was 2; in test [3] it was 0.308; in test [4] it was 1.96; in test [5], 0.0983; in test [6], 5.54. In addition, the PBM binding z-score in [7] worked out at 9.49; in [8] it was 8.84; in test [9], 8.77; in test [10] it was 9.46.

Take CCGACTGCGGCAAGGTTACCATAACGCACAGCCA: the PBM binding z-score in test [1] was 0.311; in [2], 0.827; in test [3], 0.0346; in test [4] it was 0.9; in test [5], -0.64; in test [6], 1.02. Besides, the PBM binding z-score in test [7] was 0.614; in [8] it was -0.189; in [9], -0.715; in test [10] it was -0.26.

Consider GGAACGAGGGCATTCGATTTGATAGCATGGCGAT, for which the PBM binding z-score in test [1] is 0.98; in [2], 0.589; in test [3], -0.512; in [4], 0.472; in [5], -0.24; in [6] it was 1.49. Further, the PBM binding z-score in test [7] was found to be 1.13; in [8], 1.23; in test [9], 0.159; in test [10], 0.731.

For CCTACTGGGCCAACGTCATTGATCAGTCAAAGCA, the PBM binding z-score was -0.18 in [1]; -0.496 in test [2]; -0.262 in test [3]; -0.492 in [4]; -0.8 in test [5]; 0.419 in test [6]. The PBM binding z-score in [7] was 0.876; in [8] it was 0.556; in [9], -0.362; in test [10] it was 0.3.

For the sequence CCTGGTTGGTCAGGAGGTCACACACCGGATATGA, the PBM binding z-score in [1] came to 3.43; in test [2], 3.17; in test [3], 1.62; in test [4] it was 3.13; in test [5], 0.647; in test [6], 3.89. The PBM binding z-score came out at 2.6 in test [7], 3.31 in test [8], 0.453 in [9] and 1.96 in [10].

As for TCTAGCAGGCCAGTGGGTCACTCAAGAGGTACGG, the PBM binding z-score in [1] was 0.165; in [2], 0.09; in test [3], -0.387; in test [4], 0.111; in test [5] it was -1.21; in [6] it was 1.83. Further, the PBM binding z-score in test [7] came out at 1.59; in test [8] it was 2.19; in test [9] it was 1.78; in [10], 2.09.

As to TTACCAAGGTGAAAGGTCGTTGACGCACGCCTTG, the PBM binding z-score was 4.03 in test [1]; 3.4 in test [2]; 0.245 in [3]; 2.91 in [4]; -0.135 in [5]; 5.49 in [6]. Moreover, the PBM binding z-score in test [7] was found to be 8.84; in test [8] it was 8.07; in [9], 6.9; in test [10], 8.64.

Source of the values: the supplement of paper PMC6555819.
